Assay outcomes (PubChem)
Compounds with a hit are over-represented: about 3% of the library has one in this group of screens.
S16 F2sN tox: S16 Schwann cell cytotoxicity. AID 1508642. Potency, µM (doses to about 57.5 µM), without a hit: top-dose activity change, negative = cytotoxicity, actives largely listed as cytotoxic. S16 Pmp22-F2sN Schwann cells viability, CellTiter-Glo, 24 h. actives 0.48% (n = 43,000); further: potency means the concentration at half of the fitted maximal effect; on the % scale 0 is the no-effect control and ±100 the full control effect; nearly all actives have a fitted effect of over 65% in size
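Seed 500-1,000 S16 Pmp22-F2sN cells per well in phenol-red-free DMEM with 10% heat-inactivated FBS; pin-add 23 nL compound; incubate 24 h at 37C; add CellTiter-Glo, wait 15 min protected from light; read luminescence.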
OvCa metastasis: blocks SKOV3ip1 adhesion and invasion in omental model; SKOV3ip1-GFP adhesion/invasion on 3D omental model, fluorescence; Potency, µM (doses to about 45.8 µM), for inactives: top-dose activity change, negative = inhibition, actives largely listed as inhibitors; actives 0.1% (n = 46,000); AID 1963576;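 further: potency means the concentration at half of the fitted maximal effect; plate controls were DMSO wells for no effect and tomatine positive control wells for full effect; nearly all actives have a fitted effect of over 65% in size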
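Primary human omental fibroblast/mesothelial 3D culture pre-formed 48 h. SKOV3ip1-GFP cells added with compounds (0.36-46 umol/L), incubated 2 h RT/16 h 37 C, fixed; GFP cells quantified at 488/509 nm.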
mTORC1 inh: inhibitors of mTORC1 signaling in Tsc2-/- p53-/- MEF cells; Tsc2-/- p53-/- MEF, phospho-rpS6 immunofluorescence/PI, 24 h; actives 0.78% (n = 44,000); Potency, µM (doses to about 38.3 µM), for the others: at the highest dose activity change, negative = inhibition, usual class: inhibitors;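 further: potency means the concentration at half of the fitted maximal effect; plate controls were DMSO for no effect and rapamycin for full effect; nearly all actives have a fitted effect of over 50% in size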
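Read-out: phospho-S6 Alexa-488 intensity over PI intensity per well, scored as % active cells using thresholds from rapamycin (7.5 nM) and DMSO controls. Tsc2-/-, p53-/- MEFs exposed to compound for 24 h; PI cell count recorded as viability.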
p53null 32C kill: selectivity test: cytotoxicity in p53 null cells, permissive temperature; H1299-neo p53 null cells, ATP luminescence, 24 h, 32C; AID 903; actives 0.62% (n = 55,000); Potency, µM (series often up to 46.1 µM), inactives show at the highest dose activity change, negative = cytotoxicity, hits mostly cytotoxic;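 further: potency means the concentration at half of the fitted maximal effect; 0% = DMSO only and -100% = full killing by 100 µM tamoxifen; nearly all actives have a fitted effect of over 55% in size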
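H1299-neo, 600 cells/well; overnight 37C; cpd up to 46 uM, 24 h at 32C; ATPlite luminescence after 20 min RT; normalized to DMSO (0%) and tamoxifen 100 uM (100% kill); Hill-fit AC50.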
p53null 39C tox: kills p53 null cells at the nonpermissive temperature. H1299 p53-null (neo) cells, 39C, ATPlite viability, 24 h. Potency, µM (titrated, usually from 46.1 µM), without a hit: top-dose activity, negative = cell killing, actives largely listed as cytotoxic. actives 0.97% (n = 55,000). AID 904;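 further: potency means the concentration at half of the fitted maximal effect; 0% = DMSO only and -100% = full killing by 100 µM tamoxifen; nearly all actives have a fitted effect of over 50% in size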
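Luminescent ATP signal reported cell survival after H1299 lines (neo, p53 null; or p53 A138V) received up to 46 uM compound and 24 hr incubation at 39C.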
PMP22 txn: modulates PMP22 transcription in S16 Schwann cells; S16 Pmp22-F2sN Schwann cells, FLuc/NLuc coincidence luminescence, 24 h; AID 1508649; Potency, µM (series often up to 57.5 µM), inactives show top-dose activity change, negative = inhibition, usual class: inhibitors; actives 2% (n = 43,000); active means clear falling dose curves in both reporters; inconclusive means both reporters move, but less clearly or upward; inactive means either reporter flat; the % is the NLuc reporter signal; further: potency means the concentration at half of the fitted maximal effect; on the % scale 0 is the no-effect control and ±100 the full control effect
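qHTS, 1536-well. Cells seeded, compounds added by pin tool, 24 h 37C. Nano-Glo reagent 1 (lysis/FLuc), 10 min RT, read; Stop&Glo, 10 min RT, read NLuc.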
NLuc saturating: inhibits NanoLuc at saturating substrate, PMP22 counter-screen. Potency, µM (titrated, usually from 57.5 µM), for the others: top-dose activity change, negative = inhibition, most hits filed as inhibitors. shares compounds with PMP22 txn. Secreted NLuc enzyme (filtered S16 cell medium), Nano-Glo luminescence. actives 4% (n = 690); further: potency means the concentration at half of the fitted maximal effect; on the % scale 0 is the no-effect control and ±100 the full control effect
NLuc Km ctr: inhibits NanoLuc under Km conditions, PMP22 counter-screen; shares compounds with PMP22 txn; secreted NLuc enzyme, coelenterazine luminescence, Km conditions; Potency, µM (highest dose often 57.5 µM), for inactives: top-dose activity change, negative = inhibition, hits mostly inhibitors; actives 5% (n = 690); further: potency means the concentration at half of the fitted maximal effect; on the % scale 0 is the no-effect control and ±100 the full control effect
FLuc ctr PMP22: firefly luciferase enzyme inhibition artifact for PMP22 screen. 690 tested, under 10 active. AID 1508640. purified P. pyralis FLuc, luminescence, 10 min. shares compounds with PMP22 txn. Potency, µM (series often up to 57.5 µM), for inactives: top-dose activity, negative = inhibition, actives largely listed as inhibitors; further: % of control where 0% means no effect
Target sequence (P08659 whole entry, looked up): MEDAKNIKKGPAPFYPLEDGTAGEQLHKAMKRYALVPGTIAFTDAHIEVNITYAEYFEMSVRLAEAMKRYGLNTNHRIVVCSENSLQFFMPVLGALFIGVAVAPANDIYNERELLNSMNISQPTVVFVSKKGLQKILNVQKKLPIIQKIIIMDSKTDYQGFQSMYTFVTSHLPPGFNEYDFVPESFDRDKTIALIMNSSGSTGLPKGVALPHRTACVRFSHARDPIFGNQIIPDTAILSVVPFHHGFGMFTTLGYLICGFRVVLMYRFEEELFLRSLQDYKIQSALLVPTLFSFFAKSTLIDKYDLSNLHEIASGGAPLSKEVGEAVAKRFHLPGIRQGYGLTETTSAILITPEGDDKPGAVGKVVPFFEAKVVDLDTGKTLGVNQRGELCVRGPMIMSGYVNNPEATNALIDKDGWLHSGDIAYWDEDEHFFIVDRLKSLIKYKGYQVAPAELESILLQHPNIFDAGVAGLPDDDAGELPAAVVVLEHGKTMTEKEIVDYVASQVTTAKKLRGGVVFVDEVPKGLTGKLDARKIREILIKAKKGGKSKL
S16 viab conf: confirmation of cytotoxicity in S16 Pmp22-F2sN Schwann cells (luciferase reporters placed in the Pmp22 gene) | AID 1508641 | S16 Schwann cells viability, CellTiter-Glo ATP luminescence, 24 h | actives 7% (n = 690) | shares compounds with PMP22 txn | Potency, µM (series often up to 57.5 µM), for inactives: at the highest dose activity change, negative = viability loss, usual class: cytotoxic; further: potency means the concentration at half of the fitted maximal effect; on the % scale 0 is the no-effect control and ±100 the full control effect
PMP22 txn cnf: confirmation of modulators of PMP22 gene transcription in S16 cells. shares compounds with PMP22 txn. S16 Schwann cells Pmp22-F2sN, dual luciferase, 24 h. Potency, µM (doses to about 57.5 µM), for the others: at the top dose activity change, negative = inhibition, usual class: inhibitors. actives 22% (n = 690). AID 1508646; active means clear falling dose curves in both reporters; inconclusive means both reporters move, but less clearly or upward; inactive means either reporter flat; the % is the FLuc reporter signal; further: potency means the concentration at half of the fitted maximal effect
PMP22 prot conf: confirmation of modulators of rat PMP22 protein expression; 95 tested, under 10 active; shares compounds with PMP22 txn; AID 1508647; S16 Schwann cells Pmp22-HiBiT, luminescence, 48 h; Potency, µM (series often up to 27.9 µM), inactives show at the highest dose activity change, negative = inhibition, usual class: inhibitors
Target sequence (P25094 whole entry, looked up): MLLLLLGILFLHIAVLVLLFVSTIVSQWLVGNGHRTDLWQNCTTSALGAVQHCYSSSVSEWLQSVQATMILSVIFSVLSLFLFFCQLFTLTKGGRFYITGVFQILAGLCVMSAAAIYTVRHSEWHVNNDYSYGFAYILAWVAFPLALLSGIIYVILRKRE
* marks the source's active call; other numbers are inactive results; i = inactive; ? = inconclusive; nt = no result shown; [ ] = dose if it differs, or a comment. Unless noted, the call rests on the fitted dose curve; in most records, active means well fitted curve in the direction sought with a large enough effect; inconclusive means small, poorly fitted or top-dose-only effect, or another doubt; inactive means no such curve, though single readings can be large; an effect the other way counts as inactive or inconclusive.

SMILES	S16 F2sN tox	OvCa metastasis	mTORC1 inh	p53null 32C kill	p53null 39C tox	PMP22 txn	NLuc saturating	NLuc Km ctr	FLuc ctr PMP22	S16 viab conf	PMP22 txn cnf	others
CCS(=O)(=O)c1ncc(Cl)c(C(=O)Nc2c(C(=O)c3ccc(C)cc3)oc3ccccc23)n1	?	-9.3%	-4.9%	-3.5%	3.6%	2.12µM*	-7.1%	?	1.6%	?	9.27µM*	PMP22 prot conf=-24.5%
O=C(CCS(=O)(=O)c1cc(Br)cc2c1N(C(=O)C1CC1)CC2)N1CCN(c2cccc(C(F)(F)F)c2)CC1	?	-26.9%	-4.4%	12.6%	8.9%	13.4µM*	-3.2%	11.1%	4.9%	4.7%	-42.6%
CCCN(C(=O)c1cc2c(s1)-c1ccccc1OC2)c1ccccc1F	24.7%	9.0%	-1.1%	23.0%	26.2%	?	nt	nt	nt	nt	nt
CCOC(=O)c1c(C)[nH]c(CCC(=O)NCCCN2CCN(c3cc(Cl)ccc3C)CC2)c1C	?	?	?	11.5%	-36.2%	15µM*	-10.6%	4.3%	-2.7%	?	?
Cc1cccc(CS(=O)(=O)c2ncc(Cl)c(C(=O)Nc3nc4ccc(F)cc4s3)n2)c1	?	i	?	1.5%	-3.5%	6.48µM*	?	?	-5.0%	?	10.3µM*	PMP22 prot conf=?
CSc1ccc(CCNC(=O)c2c(C)nn(-c3ccc(F)cc3)c2-n2cccc2)cc1	-13.5%	5.7%	0.0%	32.2%	92.5%	15.2µM*	-13.4%	3.5%	-11.8%	-15.5%	?
CC(=O)c1ccc(N2CCN(C(=O)C3CCN(S(=O)(=O)c4c(C)noc4/C=C/c4ccc(C)cc4)CC3)CC2)cc1	-7.7%	i	0.0%	-2.2%	7.8%	?	-4.3%	12.0%	-6.5%	-9.4%	-13.0%
CCn1cc(-c2ccnc3[nH]c(-c4cccc(CN(C)C)c4)cc23)c(-c2ccc(NC(=O)N(C)C)cc2)n1	nt	1.4%	nt	nt	nt	nt	nt	nt	nt	nt	nt
COc1ccc(CNC(=O)c2cc(-c3ccc(Br)s3)nc3ccccc23)cc1	-3.9%	i	-6.8%	8.0%	?	?	nt	nt	nt	nt	nt
CC(C)Cn1c(=O)c2ccccc2n2c(-c3ccc(Br)cc3)nnc12	-25.4%	-5.5%	-19.1%	-0.7%	-4.7%	3.6%	nt	nt	nt	nt	nt
Cn1cc(CN(C(=O)Nc2ccc(Cl)c(Cl)c2)C2CCCCC2)c2ccccc21	19.9%	i	-8.8%	3.9%	8.1%	-85.4%	nt	nt	nt	nt	nt
COc1ccc(NC(=O)Cn2c(=O)n(CCCC(=O)NCc3ccccc3OC)c(=O)c3ccccc32)cc1Cl	20.7%	i	?	0.0%	-20.1%	?	nt	nt	nt	nt	nt
COc1ccc(S(=O)(=O)N(C(=O)c2ccncc2)c2ccc3oc4c(c3c2)CCCC4)cc1	nt	nt	nt	16.2%	nt	nt	nt	nt	nt	nt	nt
Cc1cc(C)cc(Nc2cc(C(=O)NCCCN(C)C3CCCCC3)c3ccccc3n2)c1	?	-23.2%	4.14µM*	?	12.6µM*	8.91µM*	-4.9%	0.3%	?	17.2µM*	15.3µM*
CCCNC(=O)Cn1nc(-c2ccc(C)c(C)c2)c2cnc3ccc(OC)cc3c21	?	i	-3.3%	30.4%	-20.4%	?	nt	nt	nt	nt	nt
COc1ccc(C(=O)Nc2nc3ccc(S(C)(=O)=O)cc3s2)cc1	nt	nt	nt	-1.4%	-10.8%	nt	nt	nt	nt	nt	nt
CCN1C(=O)c2ccccc2S(=O)c2ccc(C(=O)N3CCN(c4cccc(C)c4)C(C)C3)cc21 (centres undefined)	?	i	1.9%	-7.2%	-1.3%	?	nt	nt	nt	nt	nt
CCN(CC)C(=O)Cn1c(=O)n(CCCCCC(=O)NCc2ccccc2)c(=O)c2sccc21	-19.4%	i	0.5%	7.3%	-6.9%	-8.6%	nt	nt	nt	nt	nt
CCc1ccc2ncc(C(=O)c3ccc(C)c(C)c3)c(N3CCC(C(N)=O)CC3)c2c1	-8.1%	i	-1.2%	17.4%	?	13.4µM*	5.44µM*	7.69µM*	-1.2%	-12.5%	?
Cc1ccc(CNC(=O)CSc2c3c(nc4ccc(Cl)cc24)CCCC3)cc1	1.3%	i	-11.1%	2.3%	-11.6%	10µM*	-13.3%	?	-4.7%	5.2%	-16.5%
CC(NC(=O)c1cccc(Nc2nc3ccccc3n3nnnc23)c1)c1ccccc1 (centres undefined)	?	-7.6%	-15.1%	-3.3%	-17.0%	11.3µM*	-0.5%	5.4%	4.4%	17.2µM*	?
CC(=O)c1c(C)oc2ccc(N(C(=O)Oc3ccccc3)S(=O)(=O)c3ccc(C(C)(C)C)cc3)cc12	2.4%	15.4%	-15.3%	25.0%	24.6%	12.7µM*	-14.0%	-5.6%	-1.7%	-5.4%	?
NS(=O)(=O)OC[C@@H]1C[C@@H](n2ccc3c(N[C@H]4CCc5ccccc54)ncnc32)C[C@H]1O	nt	-6.5%	nt	nt	nt	nt	nt	nt	nt	nt	nt
COc1ccccc1NC(=O)c1oc2ccccc2c1NC(=O)c1c(F)cccc1F	-24.6%	-8.2%	1.8%	-11.0%	-15.1%	-24.0%	nt	nt	nt	nt	nt
